Test results: PubChem BioAssay (NCI)
The panel holds about 79,000 compounds, 15% with a hit somewhere; the sample as a whole holds those more often. Cut-off read from the data, not from the text of the source: active = growth inhibition above about 70%; inactive = the rest.

Columns and labels:
[1] = NCI Yeast Anticancer Drug Screen. Data for the rad50 strain (AID 155);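 note: 0% = growth of vehicle-only cultures of the same strain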; details: S. cerevisiae rad50 strain growth inhibition; at 50.0 µM; hits give high values
How it was run: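 Yeast carrying a defined DNA repair defect were exposed to test compounds, and growth was compared with vehicle-treated controls to give percent inhibition.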

[2] = NCI Yeast Anticancer Drug Screen. Data for the mec2-1 strain (AID 157); details: S. cerevisiae mec2-1 strain, at 50.0 µM, hits give high values
How it was run: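 Test agents were screened against the mec2-1 yeast strain, with defined DNA repair or cell cycle alteration. Growth was scored as inhibition against vehicle-only controls.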

[3] = NCI Yeast Anticancer Drug Screen. Data for the sgs1 mgt1 strain (AID 161);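 note: 0% = growth of cultures given vehicle only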; details: S. cerevisiae sgs1 mgt1 strain, at 50.0 µM, hits give high values
How it was run: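 Genetically altered yeast, compound exposure, growth inhibition relative to vehicle.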

[4] = NCI Yeast Anticancer Drug Screen. Data for the cln2 rad14 strain (AID 165);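 note: 0% = growth equal to vehicle treated cultures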; details: S. cerevisiae cln2 rad14 strain, at 50.0 µM, hits give high values
How it was run: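 Growth of compound-exposed yeast (cln2 rad14 genotype) measured and expressed as inhibition relative to vehicle.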

[5] = NCI Yeast Anticancer Drug Screen. Data for the bub3 strain (AID 167); details: S. cerevisiae bub3 mutant strain, at 50.0 µM, hits give high values
How it was run: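 Compounds were applied to a genetically altered yeast strain carrying a cell-cycle control defect. Growth inhibition was scored against vehicle-treated controls.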

[6] = NCI Yeast Anticancer Drug Screen. Data for the mlh1 rad18 strain (AID 175); details: S. cerevisiae mlh1 rad18 strain growth inhibition; at 50.0 µM; hits give high values
How it was run: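 In this whole-cell yeast screen, a strain with altered DNA damage repair is challenged with compound, and its growth is measured against matched vehicle-treated controls.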

Measured: growth inhibition

CCOC(=O)C(NC(=O)/C=C\C(=O)O)C(C)C (centres undefined)
inactive: [1] 3.7% | [2] 22.1% | [3] 2.55% | [4] 23.9% | [5] 15.4% | [6] 35.2%

Cc1ccc2nc(C)cn2c1
inactive: [1] -0.05% | [2] 7.7% | [3] -1.15% | [4] 14.3% | [5] 10.7% | [6] 2.3%

C=C1CC[C@H]2C(C)=CC[C@@H]3[C@H](OC(=O)[C@H]3COC)[C@@H]12
inactive: [1] 3.6% | [2] -39% | [3] -11.5% | [4] 5.4% | [5] -18.6% | [6] -11.4%

CN(C)c1ccc(/C=C/C(=O)/C=C/c2ccc(N(C)C)cc2)cc1
inactive: [1] -13.5% | [2] -2% | [3] -13.8% | [4] 7.6% | [5] -12.2% | [6] -8.9%
